Measured values published in PubChem BioAssay (NCATS).
“And” between values parts separate entries of the source, which are not always exact repeats. Equal entries are not always repeated. Inconclusive results are not listed. Entries that show only a call come without a potency. Values without a mark were called inactive. The source made the active and inactive calls. Calls come from the whole dose curve; as a rule, active = well fitted inhibition curve with a large enough effect; inconclusive = small, poorly fitted or top-dose-only effect; inactive = flat fitted curve, though single readings scatter.

What was measured:
PAD = test: qHTS profiling for inhibitors of Plasmodium falciparum proliferation (AID 504749); conditions: P. falciparum in erythrocytes, SYBR Green DNA, 72 h; series mostly up to 28.7 µM
Outline: (§1)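 Three-day growth assay of blood-stage parasites in erythrocytes (0.3% parasitemia, 2.5% hematocrit) at 37 C, 5% CO2, quantified by SYBR Green DNA staining after overnight detergent lysis.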

PC15 = test: as above; conditions: P. falciparum in erythrocytes, SYBR Green DNA, 72 h; series mostly up to 28.7 µM
Outline: as §1

PC26 = test: as above; conditions: P. falciparum in erythrocytes, SYBR Green DNA, 72 h; series mostly up to 28.7 µM
Outline: as §1

PC49 = test: as above; conditions: P. falciparum in erythrocytes, SYBR Green DNA, 72 h; series mostly up to 28.7 µM
Outline: as §1

SC27B = test: as above; conditions: P. falciparum in erythrocytes, SYBR Green DNA, 72 h; series mostly up to 28.7 µM
Outline: as §1

TAB113 = test: as above; conditions: P. falciparum in erythrocytes, SYBR Green DNA, 72 h; series mostly up to 28.7 µM
Outline: as §1

TAB165 = test: as above; conditions: P. falciparum in erythrocytes, SYBR Green DNA, 72 h; series mostly up to 28.7 µM
Outline: as §1

W2 = test: as above; conditions: P. falciparum in erythrocytes, SYBR Green DNA, 72 h; series mostly up to 28.7 µM
Outline: as §1

KB-3-1 = test: Cytotoxic Profiling of Annotated Libraries Using Quantitative High-Throughput Screening (AID 1296008); conditions: Five cell lines viability, CellTiter-Glo ATP luminescence, 48-72 h; max response: active compounds read low
Outline: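 Cytotoxicity was measured as CellTiter-Glo ATP luminescence, read after 10 min at room temperature. Compound treatment of the cells lasted 48 or 72 hr at 37 degrees Celsius in a qHTS format.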

TAB109 = test: qHTS profiling for inhibitors of Plasmodium falciparum proliferation (AID 504749); conditions: P. falciparum in erythrocytes, SYBR Green DNA, 72 h; series mostly up to 28.7 µM
Outline: as §1
Note: nearly all actives have a fitted effect of over 60% in size.
Potency is the fitted concentration of half-maximal effect.

SMILES	Potency (PAD)	Potency (PC15)	Potency (PC26)	Potency (PC49)	Potency (SC27B)	Potency (TAB113)	Potency (TAB165)	Potency (W2)	max response (KB-3-1)	Potency (TAB109)	Potency (KB-3-1)
C[C@H](N)C(=O)N[C@@H](C)P(=O)(O)O	inactive	inactive	inactive	inactive	inactive	inactive	inactive	inactive	-6.78%		
Oc1cc(O)cc(O)c1	inactive	inactive	inactive	inactive	inactive	inactive	inactive	inactive	3%	inactive	
C[C@@](Cc1ccc(O)c(O)c1)(NN)C(=O)O	inactive	inactive	inactive	inactive	inactive	inactive	inactive	inactive	2.59%	inactive	
COC(=O)CCC[N+](C)(C)C	inactive	inactive	inactive	inactive	inactive	inactive	inactive	inactive	-6.27%	inactive	
CC1(C)S[C@@H]2[C@H](NC(=O)C3(N)CCCCC3)C(=O)N2[C@H]1C(=O)O	inactive	inactive	inactive	inactive	inactive	inactive	inactive	inactive	-2.76%	inactive	
CCCCC/C=C\C/C=C\C/C=C\CCCCC(=O)O	inactive	inactive	inactive	inactive	inactive		inactive	inactive	-2.17%	inactive	
CC(=O)Oc1cccc(C(=O)O)c1OC(C)=O	inactive	inactive	inactive	inactive	inactive	inactive	inactive	inactive	-11.2%		
CC/C(=C(/CC)c1ccc(OP(=O)(O)O)cc1)c1ccc(OP(=O)(O)O)cc1	inactive	inactive	inactive	inactive	inactive	inactive	inactive	inactive	-7.92%	inactive	
CC(C)(C)CC(C)(C)c1ccc(OCCO)cc1	inactive	inactive	inactive	inactive	inactive	inactive		inactive	-16.2%	inactive	
CCC(C(=O)NC(N)=O)c1ccccc1 (configuration not stated)	inactive	inactive	inactive	inactive	inactive	inactive	inactive	inactive	4%	inactive	
CC(C)(CO)[C@@H](O)C(=O)NCCC(=O)NCCSSCCNC(=O)CCNC(=O)[C@H](O)C(C)(C)CO	inactive	inactive	inactive	inactive	inactive	inactive	inactive	inactive	-0.241%	inactive	
CC1(O)CCC(C(C)(C)O)CC1 (configuration not stated)	inactive	inactive	inactive	inactive	inactive	inactive	inactive	inactive	-9.81%	inactive	
OCl	inactive	inactive	inactive	inactive	inactive	inactive	inactive	inactive	19.8%	inactive	
C=Cc1ccc(S(=O)(=O)O)cc1	inactive	inactive	inactive	inactive	inactive	inactive	inactive	inactive	36.9%	inactive	
COC1=C(OC)C(=O)C(C/C=C(\C)CC/C=C(\C)CC/C=C(\C)CC/C=C(\C)CC/C=C(\C)CC/C=C(\C)CC/C=C(\C)CC/C=C(\C)CC/C=C(\C)CCC=C(C)C)=C(C)C1=O	inactive	inactive	inactive	inactive	inactive	inactive	inactive	inactive	-15.4%	inactive	
CC(=O)[O][Al][O]C(C)=O	inactive	inactive	inactive	inactive	inactive	inactive	inactive	inactive	-5.29%	inactive	
N[C@H](CC(=O)O)C(=O)O	inactive	inactive	inactive	inactive	inactive	inactive	inactive	inactive	11.5%	inactive	
CO/N=C(\C(=O)N[C@@H]1C(=O)N2C(C(=O)[O-])=C(C[n+]3cccc4c3CCC4)CS[C@H]12)c1csc(N)n1	inactive	inactive	inactive	inactive	inactive		inactive	inactive	-1.98%	inactive	
CCCOC(=O)c1ccccc1O	inactive	inactive	inactive	inactive	inactive	inactive	inactive		-1.94%		
O=C(O)c1ccc(OCCn2ccnc2)cc1	inactive	inactive	inactive	inactive	inactive	inactive	inactive	inactive	6.76%	inactive	
NCC(O)CC(=O)O (configuration not stated)	inactive	inactive	inactive	inactive	inactive	inactive	inactive	inactive	3.49%	inactive	

SMILES	Potency (PAD)	Potency (PC15)	Potency (PC26)	Potency (PC49)	Potency (SC27B)	Potency (TAB113)	Potency (TAB165)	Potency (W2)	max response (KB-3-1)	Potency (TAB109)	Potency (KB-3-1)
CC[C@H]1OC(=O)[C@H](C)[C@@H](O[C@H]2C[C@@](C)(OC)[C@@H](O)[C@H](C)O2)C(C)[C@@H](O[C@@H]2O[C@H](C)C[C@H](N(C)C)[C@@H]2O)[C@](C)(OC)C[C@@H](C)C(=O)[C@H](C)[C@@H](O)[C@]1(C)O (some centres not stated)	inactive			inactive	inactive	inactive	inactive	3.79 µM (active)	-4.62%	inactive	
CCC(=O)c1ccc2c(c1)N(CCCN1CCN(CCO)CC1)c1ccccc1S2	8.91 µM (active)	7.08 µM (active)	7.57 µM (active)	10 µM (active)			10 µM (active)	5.36 µM (active)	-13.4%		
CCOC(=O)c1cc(-c2ccccc2)nc2ccc(C)cc12	inactive	inactive	inactive	inactive	inactive		inactive	inactive	3.5%		
C#C[C@]1(O)CC[C@@H]2[C@H]3CCC4=CC(=O)CC[C@H]4[C@H]3C(=C)C[C@@]21CC	inactive	inactive		inactive	inactive	inactive	inactive		1.8%	inactive	
Cn1cc(NC(=O)c2cc(NC(=O)c3cc(NC=O)cn3C)cn2C)cc1C(=O)NCCC(=N)N	5.01 µM (active)	7.08 µM (active)	13.5 µM (active)		11.2 µM (active)	5.01 µM (active)	5.01 µM (active)	4.78 µM (active)	2.85%	5.01 µM (active)	
COc1ccc2c(c1)OC(C)(C)C(c1ccccc1)C2c1ccc(OCCN2CCCC2)cc1 (configuration not stated)	8.91 µM (active)	11.2 µM (active)	4.78 µM (active)		8.91 µM (active)	8.91 µM (active)	3.16 µM (active)	1.69 µM (active)	-26.5%	3.16 µM (active)	
COc1cc2c(cc1OC)[C@@H](Cc1cc(OC)c(OC)c(OC)c1)[N+](C)(CCCOC(=O)CC/C=C/CCC(=O)OCCC[N+]1(C)CCc3cc(OC)c(OC)cc3[C@H]1Cc1cc(OC)c(OC)c(OC)c1)CC2 (some centres not stated)	inactive	inactive		inactive	inactive	inactive	inactive	inactive	-6.45% and -2.94%	inactive	
CCOC(=O)[C@@H](N)CS	inactive	inactive	inactive		inactive	inactive	inactive	inactive	-7.89%	inactive	
CC1=CC(=C(c2ccc(N)cc2)c2ccc(N)cc2)C=CC1=N	2.51 µM (active)	11.2 µM (active)	5.36 µM (active)		3.16 µM (active)	1.41 µM (active)	2 µM (active)	0.536 µM (active)		2.24 µM (active)	10.3 µM (active)
CC(=O)Nc1c(I)c(C(=O)O)c(I)c(N(C)C(C)=O)c1I	inactive	inactive	inactive	inactive		inactive	inactive	inactive	3.77%	inactive	
OCC1(CO)COC(C(Cl)(Cl)Cl)OC1	inactive	inactive	inactive	inactive	inactive	inactive	inactive	inactive	16.6%		
CCSc1ccc2c(c1)N(CCCN1CCN(C)CC1)c1ccccc1S2	inactive	inactive	inactive	inactive			inactive		-2.13%	inactive	
O=C1NCCN1c1ncc([N+](=O)[O-])s1	inactive	inactive	inactive		inactive	inactive	inactive	inactive	1.83%		
CCN(CC)C(=O)c1cccnc1	inactive	inactive		inactive	inactive	inactive	inactive	inactive	-8.56%	inactive	
CC1CC(O)CC(C)(C)C1 (configuration not stated)	inactive	inactive		inactive	inactive	inactive	inactive	inactive	4.01%	inactive	
Cc1cccc(Nc2ncccc2C(=O)O)c1C	inactive	inactive	inactive	inactive	inactive		inactive	inactive	14.2%		
COc1ccc(/C=N/NC(=O)c2ccncc2)c(C(=O)O)c1OC	inactive	inactive	inactive	inactive	inactive	inactive	inactive	inactive	-1.02%		
Cc1cc(C(=O)NCCc2ccc(S(=O)(=O)NC(=O)NN3CCCCCC3)cc2)no1	inactive	inactive		inactive	inactive	inactive	inactive	inactive	8.89%	inactive	
CC(C)Cc1ccc([C@@H](C)C(=O)NS(C)(=O)=O)cc1	inactive	inactive	inactive	inactive	inactive	inactive	inactive	inactive	3.61%		
CN1C(C(=O)Nc2ccccn2)C(=O)c2sc(Cl)cc2S1(=O)=O (configuration not stated)	inactive	inactive		inactive	inactive	inactive	inactive	inactive	5.88%	inactive	
CC(C)=CCC/C(C)=C/CC/C(C)=C/CC/C=C(\C)CC/C=C(\C)CCC=C(C)C	inactive	inactive	inactive		inactive	inactive	inactive		6.34% and -6.32%	inactive	
